# Laboratory results taken from PubChem BioAssay.
# Active and inactive are the calls of the source.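 The calls were made as follows, unless noted: active = inhibition at or above 50% at 10 µM; inactive = inhibition below 50%.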
# Experiments:
# [1] = inhibitors of TNFa-induced NFkB p65 translocation, primary screen, imaging, HUVEC, MLSMR starter and 10KST1 sets (AID 438;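 active = inhibition above 20% together with a positive visual image hit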;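 also: compound added about 3h40 before a 20 min TNFalpha stimulation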;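 as to inhibition: signal is the nuclear over cytoplasmic p65 intensity ratio per well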); settings: HUVEC TNFa-induced p65 nuclear translocation; cell count: measured here: nuclei count (cytotoxicity indicator), at 2.08 µM; inhibition: at 2 µM, stronger effect = higher value, 0% TNFa-plus-vehicle, 100% no-TNFa wells
# [2] = inhibitors of mutant huntingtin aggregation, primary screen, imaging, exon1htt(103Q)mCFP cells, high-content imaging (AID 483;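 active = visual image review flags a hit and inhibition of aggregation exceeds 20%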;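 also: compound exposure lasted 3 days before fixation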;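 as to nuclei count: percent of the per-plate median nuclei count of sample wells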); settings: exon1htt(103Q)mCFP cell line, aggregate imaging, at 2 µM; inhibition of aggregation: stronger effect = higher value; nuclei count: measured here: cell count, toxicity
# [3] = inhibitors of E-selectin induction by TNFa, primary screen, imaging, HUVEC, immunofluorescence, MLSMR starter and 10KST1 sets (AID 487;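 active = visually confirmed hit in the image check and inhibition above 20%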;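 as to inhibition: signal is fraction of cell area covered by stained E-selectin grains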;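 as to nuclei count: 100% = median nuclei count of all wells on the same plate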); settings: HUVEC TNFalpha-induced E-selectin immunofluorescence imaging, at 2 µM; inhibition: stronger effect = higher value; nuclei count: measured here: cell number, toxicity
# [4] = target: Voltage-gated potassium channel subunit beta-2 (Rattus norvegicus) (UniProt P62483); assay: KvBeta enzyme negative modulators, primary screen, biochemical, NADPH fluorescence (AID 622;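 active = fluorescence slope higher than the sample average by over 3 SD, cut at about -0.22 in these data, passing the limit was not always enough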;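 also: slope of raw intensity against log time taken from 70 to 1610 s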); settings: recombinant KvBeta, 4-cyanobenzaldehyde reduction, at 10 µM, stronger effect = higher value
# Sequence of Voltage-gated potassium channel subunit beta-2 (Rattus norvegicus) (P62483 whole entry, looked up): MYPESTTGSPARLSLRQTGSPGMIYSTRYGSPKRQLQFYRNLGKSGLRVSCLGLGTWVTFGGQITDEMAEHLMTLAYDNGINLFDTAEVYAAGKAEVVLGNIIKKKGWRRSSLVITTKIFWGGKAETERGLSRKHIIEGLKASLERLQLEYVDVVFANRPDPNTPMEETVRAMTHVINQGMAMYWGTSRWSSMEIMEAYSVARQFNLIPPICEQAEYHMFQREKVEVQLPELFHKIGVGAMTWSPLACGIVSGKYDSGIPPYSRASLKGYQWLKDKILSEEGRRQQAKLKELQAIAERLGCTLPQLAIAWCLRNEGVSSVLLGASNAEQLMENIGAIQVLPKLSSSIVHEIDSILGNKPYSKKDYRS
# [5] = target: Voltage-gated potassium channel subunit beta-2 (Rattus norvegicus) (UniProt P62483); assay: KvBeta positive modulators, primary screen, biochemical, NADPH fluorescence (AID 623;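 active = NADPH fluorescence slope more negative than the mean of all samples by about 3 SD, 99.7% confidence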;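 also: fluorescence intensity change per second fitted from 20 to 320 s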); settings: Recombinant KvBeta, NADPH fluorescence decrease slope, 10 min; at 10 µM; stronger effect = lower value
# [6] = target: Alpha-2C adrenergic receptor (Homo sapiens) (UniProt P18825); assay: modulators of alpha2C/GIRK thallium flux, primary screen, cell-based, HEK293 alpha2C/GIRK1/2 (AID 624;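 active = fluorescence slope after compound addition differing from the mean of all screened samples at 99.7% confidence, in either direction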;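 also: slope of fluorescence ratio to pre-addition baseline per second over 15 to 24 s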); settings: thallium flux BTC fluorescence, at 10 µM, actives lie on both sides
# Sequence of Alpha-2C adrenergic receptor (Homo sapiens) (P18825 whole entry, looked up): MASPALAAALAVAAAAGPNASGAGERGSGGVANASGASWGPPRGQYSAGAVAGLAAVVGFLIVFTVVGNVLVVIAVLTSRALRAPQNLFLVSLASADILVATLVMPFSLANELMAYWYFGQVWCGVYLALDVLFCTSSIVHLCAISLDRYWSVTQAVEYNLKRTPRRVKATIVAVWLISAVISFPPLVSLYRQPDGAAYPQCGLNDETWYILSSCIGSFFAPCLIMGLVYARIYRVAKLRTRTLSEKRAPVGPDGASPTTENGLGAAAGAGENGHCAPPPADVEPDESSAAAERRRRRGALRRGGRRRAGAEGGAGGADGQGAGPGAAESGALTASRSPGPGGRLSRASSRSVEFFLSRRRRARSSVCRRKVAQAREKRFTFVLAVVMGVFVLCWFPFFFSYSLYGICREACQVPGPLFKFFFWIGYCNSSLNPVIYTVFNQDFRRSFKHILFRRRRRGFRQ
# [7] = inhibitors of Sendai virus-induced IRF3 signaling, primary screen, TLR/RLR signaling modifier project, cell-based, Sendai virus stimulus, luciferase, 10K MLSCN set (AID 602276); settings: HEK293 RL24 IRF3 luciferase reporter, at 10 µM, stronger effect = higher value;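 also: firefly luciferase from ISG56 promoter only with Renilla not read in this screen; 0% = Sendai virus plus DMSO and 100% = medium plus DMSO without virus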
# [8] = inhibitors of poly I:C-induced TLR3 signaling, primary screen, cell-based, poly I:C stimulus, luciferase, 10K MLSCN set (AID 602277;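 active = inhibition of the reporter signal at or above 50%; inactive = inhibition below 50%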); settings: HEK293-TLR3 RL24 IRF3 luciferase reporter, at 10 µM, stronger effect = higher value
SMILES,cell count [1],inhibition [1],inhibition of aggregation [2],nuclei count [2] [%],inhibition [3],nuclei count [3] [%],fluorescence slope [4],NADPH fluorescence slope [5],slope [6],inhibition [7],inhibition [8]
N#Cc1c(-c2ccccc2)nc(N2CCCCCC2)[nH]c1=O,379,-6.1% (inactive),1.9% (inactive),102,-43.6% (inactive),116,-0.41 (inactive),-1.5e-05 (inactive),0.0048 (inactive),6.52% (inactive),14.7% (inactive)
COc1cccc(C2=NOC(C(=O)N3CCc4ccccc4C3)C2)c1 (centres undefined),606,4.7% (inactive),11% (inactive),97.3,10.4% (inactive),107,-0.605 (inactive),-4.1e-05 (inactive),0.00592 (inactive),-5.64% (inactive),-15% (inactive)
COc1ccccc1N(CN1CCCC1=O)C(=O)c1c(F)cccc1Cl,370,-0.3% (inactive),9.3% (inactive),84.8,-15.4% (inactive),91.8,-0.477 (inactive),-3.8e-05 (inactive),0.0058 (inactive),12.3% (inactive),4.03% (inactive)
C(=C\c1ccccc1)/CSc1nnc(-c2ccccn2)n1Cc1ccco1,574,1.1% (inactive),-38.4% (inactive),24,-95.8% (inactive),109,-0.5 (inactive),-5.3e-05 (inactive),0.00478 (inactive),68.5% (active),58.9% (active)
O=S(=O)(c1ccccc1)c1nc(-c2ccco2)oc1NCCCN1CCOCC1,548,0% (inactive),-3% (inactive),88.3,-73.7% (inactive),124,-0.502 (inactive),1.1e-05 (inactive),0.0038 (inactive),0.535% (inactive),4.26% (inactive)
Cc1onc(-c2ccccc2Cl)c1C(=O)NCc1cccnc1,700,1% (inactive),8.2% (inactive),97.9,8.5% (inactive),92.3,-0.523 (inactive),1.3e-05 (inactive),0.00593 (inactive),17.8% (inactive),19.3% (inactive)
COCCn1c(C23CC4CC(CC(C4)C2)C3)n[nH]c1=S,866,3.6% (inactive),-13.1% (inactive),106,-91.1% (inactive),129,-0.44 (inactive),-2.3e-05 (inactive),0.00347 (inactive),14.6% (inactive),42.9% (inactive)
C#CCN1C(=O)C(O)(CC(=O)c2cc(OC)ccc2OC)c2ccccc21 (centres undefined),841,-2.9% (inactive),1.3% (inactive),97.5,-183% (inactive),124,-0.411 (inactive),-3.9e-05 (inactive),0.00497 (inactive),17.5% (inactive),20% (inactive)
CCOC(=O)CSc1nnc([C@H](C)NC(=O)OC(C)(C)C)o1,552,12% (inactive),-32.6% (inactive),83.6,-35% (inactive),118,-0.471 (inactive),-3.4e-05 (inactive),0.00421 (inactive),3.34% (inactive),14.1% (inactive)
O=C(Nc1ccc(Br)c2cccnc12)c1ccc(Cn2cc(Cl)cn2)o1,357,9.8% (inactive),10.4% (inactive),94.8,-76.7% (inactive),99.5,-0.519 (inactive),-3.6e-05 (inactive),0.00614 (inactive),-9.8% (inactive),-11% (inactive)
Cc1ccc(/C=c2\sc3nc(-c4ccccc4Br)nn3c2=O)o1,277,-5% (inactive),39.3% (active),92.3,-9.5% (inactive),94.1,-0.577 (inactive),-5.1e-05 (inactive),0.00296 (inactive),12.3% (inactive),18.9% (inactive)
CCc1c(C)n([O-])c2c([n+]1=O)CCC2,369,2.8% (inactive),-1.6% (inactive),106,3.1% (inactive),111,-0.51 (inactive),-1.5e-05 (inactive),0.00618 (inactive),-11.4% (inactive),7.02% (inactive)
CCc1ccc(N2CC(C(=O)OCC(=O)Nc3cc(C)on3)CC2=O)cc1 (centres undefined),465,5.3% (inactive),-4.7% (inactive),102,-6.8% (inactive),92.3,-0.368 (inactive),-2.5e-05 (inactive),0.00565 (inactive),5.09% (inactive),20.1% (inactive)
CCOc1ccc(NC(=O)c2ccccc2O)cc1,558,-1.7% (inactive),9.7% (inactive),71.8,-114% (inactive),96.2,-0.622 (inactive),-2e-05 (inactive),0.00439 (inactive),-59.1% (inactive),-110% (inactive)
